A short description of test [1]: anti-His antibody binders, primary screen, artefact control for SMM control protein annotation, biochemical, small-molecule microarray, 635 nm fluorescence (AID 1128).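 Also: score merges feature fluorescence with signal-to-noise for each printed compound spot.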 As to conditions: anti-His Alexa647 antibody binding, higher = more signal.
Test [2] deals with Human papillomavirus type 1a E7 protein (residues 1-88). Description: HPV1a E7 small-molecule binders, primary screen, biochemical, small-molecule microarray, residues 1-88, 635 nm (AID 1129). The following applies: small-molecule microarray binding, fluorescence 635 nm; higher = more signal.
Test [3] concerns the target Focal adhesion kinase 1 (Homo sapiens) (UniProt Q05397). Description: small-molecule microarray binders of FAK, primary screen, biochemical, 635/667 nm fluorescence, BSA, DTT (AID 1130).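 Also: composite of spot emission at 667 nm and signal to noise over triplicate slides.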 As to conditions: PTK2 binding, 635 nm fluorescence, higher = more signal.
Test [4] deals with Fibrinogen (Alexa647-labelled). The test can be described thus: fibrinogen binders on compound microarrays, profiling panel, artefact control for SMM control-protein annotation, biochemical, small-molecule microarray, 635/667 nm fluorescence (AID 1131).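 Also: z-score merges 667 nm fluorescence with per-spot signal-to-noise over triplicate slides.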 As to conditions: fibrinogen-A647 binding fluorescence, higher = more signal.
The target in test [5] is Follistatin (Homo sapiens) (UniProt P19883). The test can be described thus: follistatin binders on small-molecule microarrays, primary screen, biochemical, small-molecule microarray, 635/667 nm fluorescence (AID 1132). The following applies: FST binding, 635 nm fluorescence, higher = more signal.
Sequence of Follistatin (Homo sapiens) (P19883 whole entry, looked up): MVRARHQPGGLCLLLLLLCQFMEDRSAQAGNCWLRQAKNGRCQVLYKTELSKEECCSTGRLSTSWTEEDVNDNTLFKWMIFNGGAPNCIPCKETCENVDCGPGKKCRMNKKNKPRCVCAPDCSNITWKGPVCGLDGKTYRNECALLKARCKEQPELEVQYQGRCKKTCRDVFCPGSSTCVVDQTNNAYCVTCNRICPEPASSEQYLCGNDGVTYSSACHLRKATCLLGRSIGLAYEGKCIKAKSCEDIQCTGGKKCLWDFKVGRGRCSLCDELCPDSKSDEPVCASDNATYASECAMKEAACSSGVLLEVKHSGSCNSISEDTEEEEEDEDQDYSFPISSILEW
For test [6], the target named is Fibroblast growth factor 2 (Homo sapiens) (UniProt P09038). Description: FGF2 binders on small-molecule microarrays, primary screen, biochemical, small-molecule microarray, 635/667 nm fluorescence (AID 1133). As to conditions: small-molecule microarray binding, FGF2, fluorescence 635/667; higher = more signal.
Sequence of Fibroblast growth factor 2 (Homo sapiens) (P09038 whole entry, looked up): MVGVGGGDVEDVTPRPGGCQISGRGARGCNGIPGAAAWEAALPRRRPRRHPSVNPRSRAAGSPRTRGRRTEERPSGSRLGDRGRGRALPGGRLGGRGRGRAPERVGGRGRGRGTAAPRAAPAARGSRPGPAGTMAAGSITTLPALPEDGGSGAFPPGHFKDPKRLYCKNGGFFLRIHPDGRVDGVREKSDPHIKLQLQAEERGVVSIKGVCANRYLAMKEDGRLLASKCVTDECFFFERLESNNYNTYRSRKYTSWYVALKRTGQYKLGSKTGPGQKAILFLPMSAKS
A short description of test [7]: mitochondrial membrane potential change in A549 cells, profiling panel, cell-based, JC-1 fluorescence, basal, 24 h, 100 nL (AID 1138).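 Also: A549 lung adenocarcinoma cells under basal conditions with no added stimulus; test concentration not given here.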 As to conditions: higher = more signal.
In test [8] the test system is Lefty1. Description: Lefty1 binders on small-molecule microarrays, primary screen, biochemical, small-molecule microarray, 635/667 nm fluorescence (AID 1139). As to conditions: small-molecule microarray binding, fluorescence 635/667; higher = more signal.
For test [9], the system named is wheat germ agglutinin (Triticum aestivum), Alexa647-labelled. Description: wheat germ agglutinin binders on compound microarrays, profiling panel, artefact control for SMM control-protein annotation, biochemical, small-molecule microarray, 635/667 nm fluorescence (AID 1140).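 Also: score merges 667 nm feature emission with signal to noise over triplicate slides.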 As to conditions: WGA-A647 binding, 635 nm fluorescence, higher = more signal.
Test [10] has as its target Luciferin 4-monooxygenase (Photinus pyralis) (UniProt P08659). The test can be described thus: firefly luciferase enzyme inhibitors, primary screen, biochemical, luminescence, purified enzyme, 2006 set (AID 1141).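 Also: cell-free assay with purified firefly luciferase at 100 ng per well in PBS; test concentration not given here.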 As to conditions: SteadyGlo luminescence, 30 min, higher = more signal, called active from +8 up or from −8 down.
In test [11] the test system is Wnt5a (protein binding on small-molecule microarray). The test can be described thus: Wnt5a binders on small-molecule microarray, primary screen, biophysical, 635/667 nm fluorescence (AID 1142).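 Also: fluorescence read at 667 nm with signal to noise per printed feature.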 The following applies: 635 nm fluorescence, higher = more signal.
Test [12] is described as follows: cell viability in Huh7 cells, primary screen, cytotoxicity control for HCV replication inhibitor project, CellTiter-Glo luminescence, basal, 48 h (AID 1143).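 Also: Huh7 hepatoma cells carrying a hepatitis C replication reporter with no stimulus; test concentration not given here.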 As to conditions: Huh7 HCV replicon, higher = more signal, called active from +8 up or from −8 down. On the technique in general: ATP-based viability assays read luminescence as a measure of living cells.
The nature of test [13]: P. aeruginosa biofilm formation inhibitors, primary screen, PAO1 strain, BacTiter-Glo luminescence, LB-PBS (AID 1144). The following applies: 12 h, higher = more signal.
The nature of test [14]: CREB reporter modulators without forskolin, primary screen, cell-based, PC12, CRE-LacZ reporter, unstimulated (AID 1145). As to conditions: no forskolin, luminescence, 4.5 h, higher = more signal, called active from +8 up or from −8 down.
Test [15] can be described thus: CREB reporter modulators under forskolin, primary screen, cell-based, PC12, CRE-LacZ reporter, forskolin-stimulated (AID 1146).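 Also: PC12 cells with 6xCRE LacZ reporter stimulated by forskolin 10 µM; beta-galactosidase reporter signal reflecting CREB driven transcription.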 The following applies: luminescence, 4.5 h, higher = more signal, called active from +8 up or from −8 down.
Test [16] has as its target Streptavidin (Streptomyces avidinii) (UniProt P22629). The test can be described thus: streptavidin binders on small-molecule microarray, primary screen, artefact control for SMM compound annotation, biophysical, 635/667 nm fluorescence (AID 1147).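 Also: signal reflects streptavidin binding to arrayed compounds as a control protein.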 As to conditions: streptavidin binding, higher = more signal.
Test [17] in a line: small-molecule binders of probe aInhba, primary screen, biochemical, small-molecule microarray, 635/667 nm fluorescence (AID 1148).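 Also: score merges 667nm spot fluorescence with signal-to-noise for antibody binding to printed compounds.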 The following applies: higher = more signal.
Test [18] addresses Torsin-1A (Homo sapiens) (UniProt O14656). The test can be described thus: torsin A binders from cell lysate, primary screen, small-molecule microarray, wild-type, 635/667 nm (AID 1149). As to conditions: COS7 hTOR1A-WT lysate, 635 nm fluorescence, higher = more signal.
For test [19] the target is unchanged. The test can be described thus: small-molecule binders of mutant TOR1A in lysate, primary screen, cell lysate, small-molecule microarray, COS7 lysate, 635/667 nm fluorescence (AID 1150).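 Also: score pools 667 nm emission and signal to noise measuring lysate protein binding.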 The following applies: COS7 hTOR1A mutant lysate, 635 nm fluorescence, higher = more signal.
Test [20] relates to Sonic hedgehog protein (Shh). The test can be described thus: small-molecule binders of Shh protein, primary screen, biochemical, small-molecule microarray, 635/667 nm fluorescence (AID 1151).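 Also: Shh protein binding to compounds spotted on small-molecule microarray slides; score combines spot fluorescence intensity with signal-to-noise across triplicate slides.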 The following applies: small-molecule microarray binding, 635 nm fluorescence; higher = more signal.

Active and inactive are the calls of the source. Unless noted, no rule for the calls is given here.

Sequence of Streptavidin (Streptomyces avidinii) (P22629 whole entry, looked up): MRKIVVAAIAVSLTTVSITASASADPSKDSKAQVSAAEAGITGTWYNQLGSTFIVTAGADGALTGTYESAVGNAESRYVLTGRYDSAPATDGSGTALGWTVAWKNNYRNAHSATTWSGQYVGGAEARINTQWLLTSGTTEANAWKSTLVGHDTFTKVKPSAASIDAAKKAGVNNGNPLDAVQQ
Sequence of Torsin-1A (Homo sapiens) (O14656 whole entry, looked up): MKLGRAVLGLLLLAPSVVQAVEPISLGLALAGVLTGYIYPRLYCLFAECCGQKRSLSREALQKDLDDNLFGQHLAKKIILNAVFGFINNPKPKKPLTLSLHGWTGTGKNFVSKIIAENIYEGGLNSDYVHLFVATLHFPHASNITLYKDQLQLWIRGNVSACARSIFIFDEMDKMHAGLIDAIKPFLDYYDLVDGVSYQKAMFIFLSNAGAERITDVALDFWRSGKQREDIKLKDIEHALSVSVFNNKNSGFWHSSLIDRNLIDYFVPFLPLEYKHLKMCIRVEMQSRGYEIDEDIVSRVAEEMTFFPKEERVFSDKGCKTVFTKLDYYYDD
Sequence of Luciferin 4-monooxygenase (Photinus pyralis) (P08659 whole entry, looked up): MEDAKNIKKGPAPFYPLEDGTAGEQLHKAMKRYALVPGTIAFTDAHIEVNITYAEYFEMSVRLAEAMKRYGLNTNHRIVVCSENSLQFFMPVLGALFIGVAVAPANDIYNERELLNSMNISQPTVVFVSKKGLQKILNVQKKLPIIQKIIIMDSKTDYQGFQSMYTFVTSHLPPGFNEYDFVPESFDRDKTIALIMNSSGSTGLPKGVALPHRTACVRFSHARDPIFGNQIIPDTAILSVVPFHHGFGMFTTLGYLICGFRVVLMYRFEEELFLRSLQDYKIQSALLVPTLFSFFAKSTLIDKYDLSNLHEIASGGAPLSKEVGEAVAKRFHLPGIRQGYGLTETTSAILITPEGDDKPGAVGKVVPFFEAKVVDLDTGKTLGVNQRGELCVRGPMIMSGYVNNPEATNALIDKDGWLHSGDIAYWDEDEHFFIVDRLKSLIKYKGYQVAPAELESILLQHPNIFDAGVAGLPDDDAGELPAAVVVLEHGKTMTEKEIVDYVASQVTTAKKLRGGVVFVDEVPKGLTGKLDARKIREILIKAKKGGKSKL
Sequence of Focal adhesion kinase 1 (Homo sapiens) (Q05397 whole entry, looked up): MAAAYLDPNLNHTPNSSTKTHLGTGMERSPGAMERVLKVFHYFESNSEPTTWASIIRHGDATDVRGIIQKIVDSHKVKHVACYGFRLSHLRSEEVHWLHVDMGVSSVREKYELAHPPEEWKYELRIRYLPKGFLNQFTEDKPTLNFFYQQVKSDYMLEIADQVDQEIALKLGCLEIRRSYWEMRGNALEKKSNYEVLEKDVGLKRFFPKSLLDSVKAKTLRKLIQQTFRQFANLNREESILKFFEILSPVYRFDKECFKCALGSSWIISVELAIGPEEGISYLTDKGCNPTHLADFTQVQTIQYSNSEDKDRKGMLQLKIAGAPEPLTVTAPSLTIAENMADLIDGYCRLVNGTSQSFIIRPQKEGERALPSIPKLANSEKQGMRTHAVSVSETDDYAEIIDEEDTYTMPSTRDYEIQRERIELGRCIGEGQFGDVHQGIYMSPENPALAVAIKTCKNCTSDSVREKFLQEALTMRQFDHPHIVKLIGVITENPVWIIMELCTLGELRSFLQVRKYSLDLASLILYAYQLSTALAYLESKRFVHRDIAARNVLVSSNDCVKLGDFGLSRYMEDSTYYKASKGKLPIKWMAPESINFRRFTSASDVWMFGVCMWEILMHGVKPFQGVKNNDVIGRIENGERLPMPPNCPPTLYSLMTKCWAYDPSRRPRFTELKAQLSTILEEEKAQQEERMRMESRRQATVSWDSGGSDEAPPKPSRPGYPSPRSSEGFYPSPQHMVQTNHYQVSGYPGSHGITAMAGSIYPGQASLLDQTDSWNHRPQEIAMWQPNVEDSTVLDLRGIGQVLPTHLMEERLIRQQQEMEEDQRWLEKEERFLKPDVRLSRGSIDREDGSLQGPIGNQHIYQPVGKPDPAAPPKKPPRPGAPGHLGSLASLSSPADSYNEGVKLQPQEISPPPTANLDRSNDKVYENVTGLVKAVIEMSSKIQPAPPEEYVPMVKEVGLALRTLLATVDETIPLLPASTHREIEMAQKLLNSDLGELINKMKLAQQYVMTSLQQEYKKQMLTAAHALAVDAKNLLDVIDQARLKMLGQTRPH

For `C=C(/C(=C/C[C@@H](OC(C)=O)c1ccccc1OCCO)c1cc(C(=O)OC)ccc1OC)C(C)C`, the composite z-score in test [1] is 1.37; in test [2], 0.136; in test [3] it was 0.0593; in [4], -0.0872; in test [5] it was 0.425; in [6], 0.212. In addition, the composite z-score in [8] is 0.282; in test [9] it was 0.368; in test [11], 0.332; in [16] it was -0.576; in test [17] it was -0.024; in test [18], 0.212. The composite z-score is -0.461 in [19] and 1.02 in test [20]. The z-score in [7] was 1.68; in test [10], -1.47 (inactive); in test [12], -1.94 (inactive); in test [13] it was 0.217 (inactive); in test [14] it was 16.2 (active); in test [15], -0.37 (inactive).
In the case of `CC(C)C[C@@H]1NC(=O)C([C@@H](C)OCc2ccccc2)NC(=O)[C@@]23C(=O)N[C@@H](Cc4ccccc4)C2[C@H](C)[C@@]2(C)O[C@H]2C3/C=C/CC/C=C/CNC1=O` (stereo not given in full), the composite z-score was 0.48 in test [1]; 0.809 in test [2]; 0.87 in test [3]; -0.209 in test [4]; 0.761 in [5]; 1.11 in test [6]. The composite z-score is 0.659 in test [8]; 0.503 in test [9]; 0.237 in [11]; 0.264 in test [16]; -0.206 in test [17]; -0.608 in test [18]. In addition, the results for the composite z-score in [19] and in test [20] were 0.32 and 1.07, respectively. Besides, the z-score was 0.728 in [7]; 0.533 (inactive) in test [10]; -4.9 (inactive) in test [12]; -0.469 (inactive) in test [13]; 1.76 (inactive) in test [14]; -1.52 (inactive) in [15].
Regarding `CCCCC(O)C1C=CC2C(=O)NC(=O)C2N1Nc1ccc(Cl)cc1Cl` (stereo not given), the composite z-score was 2.42 in test [1]; 0.32 in test [2]; 0.474 in test [3]; -0.0628 in test [4]; 0.413 in [5]; -0.596 in test [6]. The composite z-score in test [8] was -0.654; in [9] it was 0.87; in test [11], -0.188; in test [16], 0.27; in test [17], 0.166; in test [18], -0.58. The composite z-score in test [19] was 0.571; in test [20] it was -0.614. For the same molecule, the z-score in [7] was -1.16; in [10], -1.31 (inactive); in test [12], -1.19 (inactive); in [13], -0.441 (inactive); in test [14], 0.819 (inactive); in [15], -0.123 (inactive).
As for `CCCCC(=C=CC[C@H](O)c1ccc(OCCO)cc1)C[C@H](O)c1ccccn1`, the composite z-score in test [1] is 1.67; in [2], 1.13; in [3] it was 0.26; in test [4], 0.963; in test [5] it was 1.27; in test [6], 1.54. Besides, the composite z-score in [8] was 0.885; in test [9] it was 0.266; in test [11], 0.259; in test [16], -0.319; in test [17], 0.0398; in test [18] it was 0.215. Also, the values for the composite z-score in test [19] and in test [20] were 1.58 and 1.17, respectively. Also, the z-score in test [7] is 1.27; in test [10], -2.27 (inactive); in [12], -0.671 (inactive); in test [13], 0.229 (inactive); in test [14], 5.13 (inactive); in [15] it was -0.533 (inactive).
Turning to `CCOC(=O)C1=CC[C@@H](c2ccccc2Cl)N(S(=O)(=O)c2ccc(C)cc2)[C@H]1c1cccc(OC)c1`, the composite z-score in [1] came to 0.413; in test [2], 1.05; in test [3] it was 0.1; in test [4], 0.737; in test [5], 0.176; in test [6], 0.0652. For the same molecule, the composite z-score is -0.0177 in test [8]; 0.54 in test [9]; 0.142 in test [11]; 0.333 in test [16]; -0.0695 in test [17]; 0.368 in test [18]. Also, the composite z-score in test [19] is 0.0635; in [20], -0.476. Besides, the z-score is 0.0495 in [7]; 0.658 (inactive) in [10]; -1.84 (inactive) in [12]; 1.15 (inactive) in test [13]; 0.425 (inactive) in test [14]; 0.173 (inactive) in test [15].

The record behind these values is PubChem BioAssay.
